Screening results (PubChem)
Only some compounds are listed: those with a hit (about 7.4% of all), similar ones and a draw of the others.
Rab9 prom act: activators of Rab9 promoter; Huh7 Rab9 promoter-luciferase reporter, luminescence, 24 h; Potency, µM (top dose mostly 9.22 µM), for inactives: top-dose activation, negative = inhibition, usual class: activators; 320,000 compounds, 2.8% hits; AID 485297; further: % of control where 0% means no effect; nearly all actives have a fitted effect of over 60% in size
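Rab9 promoter-driven luciferase in stably transfected Huh7 cells; 1500 cells/well rested 2 h, exposed to compound in DMSO for 24 h at 37 °C, 5% CO2. Luminescence read 10 min after adding luciferase reagent at ambient temperature.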
NPC1 prom act: activates the NPC1 promoter. Huh7 NPC1 promoter luciferase reporter, 24 h. Potency, µM (series often up to 9.22 µM), inactives show top-dose activation, most hits filed as activators. 320,000 compounds, 2.4% hits; further: % of control where 0% means no effect; nearly all actives have a fitted effect of over 60% in size
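Luminescence from an NPC1 promoter-driven luciferase reporter in stably transfected Huh7 cells was measured after 24 h compound treatment at 37 °C, followed by 10 min ambient incubation with luciferase detection reagent.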
SMN2 splice enh: enhancers of SMN2 splice variant expression; HEK293 SMN2-luciferase splicing reporter, luminescence, 30-36 h; Potency, µM (highest dose often 46.1 µM), without a hit: at the top dose activity change, positive = activation, usual class: activators; 210,000 compounds, 2.8% hits; further: % of control where 0% means no effect; nearly all actives have a fitted effect of over 55% in size
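HEK293 cells carry an SMN2 minigene-luciferase reporter in which exon 7 inclusion puts luciferase in frame. Cells were seeded at 2000 cells/well, attached for 10-12 hours, then exposed to compounds for 30-36 hours at 37C before ONE-Glo luminescence.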
ELG1 genotoxic: inducers of genotoxicity in HEK293T ELG1-luciferase cells; HEK293T ELG1-luciferase reporter, luminescence, 16 h; Potency, µM (titrated, usually from 46 µM), for the others: at the top dose activity change, positive = activation, hits mostly activators; 330,000 compounds, 1.3% hits; further: % of control where 0% means no effect; nearly all actives have a fitted effect of over 60% in size
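Screening used a luciferase reporter fused to human ELG1 in HEK293T cells. Luminescence was read on a CCD plate imager after 16 hr exposure and 30 min ONE-Glo incubation.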
FLuc modulator: counter-screen for miR-21 project: firefly luciferase inhibitors or activators | 360,000 compounds, 6.9% hits | Potency, µM (titrated, usually from 57.5 µM), for inactives: at the top dose activity change, negative = inhibition, actives largely listed as inhibitors | purified FLuc, Km substrates, luminescence inhibition;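 further: plate controls were vehicle for no effect and reference inhibitor for full effect; nearly all actives have a fitted effect of over 55% in size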
Target sequence (P08659 whole entry, looked up): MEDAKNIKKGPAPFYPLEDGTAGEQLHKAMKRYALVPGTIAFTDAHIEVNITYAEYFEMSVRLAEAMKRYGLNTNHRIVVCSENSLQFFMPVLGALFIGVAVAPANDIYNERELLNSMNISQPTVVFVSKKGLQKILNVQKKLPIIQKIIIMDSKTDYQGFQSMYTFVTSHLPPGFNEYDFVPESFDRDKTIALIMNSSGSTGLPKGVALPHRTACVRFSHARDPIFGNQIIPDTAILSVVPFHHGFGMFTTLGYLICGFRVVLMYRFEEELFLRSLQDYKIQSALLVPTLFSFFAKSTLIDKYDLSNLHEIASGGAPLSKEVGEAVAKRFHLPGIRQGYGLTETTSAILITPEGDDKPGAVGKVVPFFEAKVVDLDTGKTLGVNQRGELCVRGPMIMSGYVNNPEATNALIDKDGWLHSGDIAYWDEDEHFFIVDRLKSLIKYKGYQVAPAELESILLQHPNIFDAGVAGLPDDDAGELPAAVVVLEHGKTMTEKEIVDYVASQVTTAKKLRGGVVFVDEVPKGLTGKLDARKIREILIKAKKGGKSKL
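Purified P. pyralis luciferase, 10 nM final, with Km-level 10 uM D-luciferin and 10 uM ATP in 50 mM Tris acetate pH 7.5, 10 mM Mg acetate, 0.01% Tween-20, 0.05% BSA; 6-point qHTS titration about 60 µM downward; luminescence read.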
* marks the source's active call; other numbers are inactive results; ? = inconclusive; . = no result given; [ ] = remark or other dose. The call rests on the fitted dose curve; in most records, active means well fitted curve in the direction sought with a large enough effect; inconclusive means small, poorly fitted or top-dose-only effect, or another doubt; inactive means no such curve, though single readings can be large; an effect the other way counts as inactive or inconclusive. Potency means the concentration at half of the fitted maximal effect.

SMILES	Rab9 prom act	NPC1 prom act	SMN2 splice enh	ELG1 genotoxic	FLuc modulator
CC(=O)Nc1ccc(S(=O)(=O)N2CCN(C(=O)c3ncoc3-c3ccc(C)cc3)CC2)cc1	-5.8%	-0.1%	.	-9.8%	-1.0%
O=C(O)c1cccc(-c2ccc(/C=N/Nc3ccc([N+](=O)[O-])cc3)o2)c1	-3.7%	1.2%	.	2.4%	10.7µM*
COc1ccccc1-c1cc(C(=O)Nc2cccnc2Cl)no1	-3.5%	-0.6%	.	8.8%	-1.4%
Cc1cccc(OCc2nnc(-c3ccc(F)cc3)o2)c1	14.6%	7.1%	.	10.4%	16.9µM*
O=C(CSc1ccccn1)Nc1ccc2ccccc2c1	2.82µM*	3.55µM*	.	?	4.78µM*
CCOC(=O)c1ccc(-n2c(C)ccc2C)cc1	-2.0%	-1.8%	20.1%	12.1%	-10.9%
COc1ccccc1CNC(=O)CN1C(=O)NC2(CCCc3sccc32)C1=O (configuration not stated)	-0.9%	-0.4%	.	-1.2%	0.5%
CCOC(=O)c1c(NC(=O)c2ccco2)sc2c1CCCC2	1.3%	8.7%	-11.7%	12.3%	3.0%
Cc1sc2nc3n(c(=O)c2c1C)Cc1ccccc1-3	?	25.8%	14.1µM*	?	3.79µM*
O=C(Nc1cccc(NC(=O)c2nccc3ccccc23)c1)c1ccco1	2.7%	1.3%	-7.0%	?	8.49µM*
C(=N\NC1=Nc2cccc3cccc1c23)/c1ccccc1	4.47µM*	3.98µM*	3.98µM*	?	1.69µM*
COc1ccc(NC(=O)c2ccc(Cc3ccc(C)cc3)o2)cc1	7.8%	8.0%	-16.9%	0.0%	15.1µM*
O=C(Nc1ccc(F)cc1)Nc1csc2ccccc12	20.6%	23.7%	.	-6.3%	23.9µM*
Cc1nc2ccc(NC(=O)c3ccc(Br)o3)cc2s1	2.51µM*	2.82µM*	11.2µM*	-3.1%	15.1µM*
COc1ccc(Nc2ncc(C(=O)N3CCN(Cc4ccccc4)CC3)c3ccccc23)cc1	-7.9%	0.6%	-40.9%	-9.3%	19µM*
CCCCN1C=CC(=C2C(=O)c3ccccc3C2=O)C=C1	0.0316µM*	?	-66.8%	?	0.135µM*
C=CCn1c(SCC(=O)NC2CCCC2)nc2c([nH]c3ccccc32)c1=O	3.3%	2.4%	.	?	5.6%
Cc1c(S(=O)(=O)N2CCN(c3ccc(F)cc3)CC2)c(=O)n(C)c(=O)n1C	17.0%	1.1%	.	0.8%	3.6%
CC(=O)c1c(C)[nH]c(C(=O)C(C)Sc2nnc(NC3CC3)s2)c1C (configuration not stated)	-19.1%	-13.6%	.	-2.7%	-0.7%
N/C(=N\OC(=O)c1cc(Br)ccc1Cl)c1cccnc1	?	?	19.1%	12.0%	21.3µM*
COc1cccc(CNS(=O)(=O)c2c(C(=O)N3CCCCCC3)c(C)n(C)c2C)c1	-7.7%	-2.8%	.	0.0%	-1.8%
Cc1csc2c(N3CCN(C(=O)c4ccc(C(C)(C)C)cc4)CC3)ncnc12	-4.2%	-6.1%	.	4.7%	26.9µM*
O=C(COC(=O)COc1ccccc1Cc1ccccc1)Nc1cccnc1Cl	-0.3%	-4.1%	5.62µM*	5.5%	-1.3%
CC1(C)Oc2ccc3ccc(=O)oc3c2CC1=O	.	.	4.6%	.	.
C1CCN=C(Nc2nc3c(s2)CCCC3)CC1	?	?	10µM*	11.4%	?
SMILES	Rab9 prom act	NPC1 prom act	SMN2 splice enh	ELG1 genotoxic	FLuc modulator
Cc1ccc(NC(=O)CCC(=O)c2cccs2)cc1F	?	19.8%	.	17.9%	8.49µM*
CC(=O)Nc1cccc(NC(=O)C(=O)Nc2ccc3c(c2)N(C(=O)C2CC2)CCC3)c1	?	27.8%	.	-0.4%	9.53µM*
CCn1cc(S(=O)(=O)NCc2ccc(OC)cc2)cn1	-2.3%	-1.5%	.	-4.1%	5.2%
Cc1ccccc1OCc1nnc(SCC(=O)Nc2ccc(N3CCOCC3)c(Cl)c2)n1C	-2.1%	3.9%	-0.7%	-1.2%	19µM*
CCCOc1ccc(N/C=C/C(=O)c2ccc(OC)c(OC)c2)cc1	0.1%	-4.7%	.	1.3%	?
Cc1ccc(OCCC(=O)OCC(=O)Nc2ccccc2)cc1	-0.4%	0.4%	.	0.1%	-13.1%
CCC(C)C(NC(=O)c1ccc(Cl)cc1Cl)C(=O)O (configuration not stated)	-5.5%	0.9%	15.5%	0.4%	19µM*
O=C(CSc1nc2ccccc2nc1Cc1ccccc1F)Nc1cccc(C(F)(F)F)c1	.	.	-1.5%	.	6.8%
Cc1ccc2nc(-c3cccc(Br)c3)cc(C(=O)NCC3CCCO3)c2c1 (configuration not stated)	3.3%	-4.6%	.	-11.8%	?
Cc1cc(NC(NC(=O)c2ccco2)(C(F)(F)F)C(F)(F)F)no1	12.9%	15.4%	13.0%	0.9%	-1.9%
Cc1cc(C)c2c(=O)n(CC(=O)Nc3ccc(Cl)cc3)sc2n1	2.3%	-1.3%	.	-0.5%	7.57µM*
Cc1ccc(-c2nnc(Cc3ccc(Cl)cc3)o2)cc1	28.4%	23.4%	21.3%	16.4µM*	16.9µM*
CCN(C(=O)c1cc2cc3ccc(C)cc3nc2o1)c1ccc(OC)cc1	-3.5%	1.5%	-35.2%	14.5%	?
Cc1nn(-c2ccc(Cl)cc2)c(=O)c2ccccc12	2.82µM*	4.47µM*	12.6µM*	?	16.9µM*
COc1ccc(C(=O)NCC2OCCc3ccccc32)c(O)c1 (configuration not stated)	?	28.0%	?	?	21.3µM*
Cc1ccc(SCCC(=O)N2CCC(C(N)=O)CC2)cc1	11.0%	14.0%	.	?	-8.1%
CCCC/C=C/C(NC(=O)C(C)(C)C)c1ccccc1 (configuration not stated)	.	.	-3.5%	.	.
Cc1cccc(-c2cc(NC(=O)c3ccccc3C)n(-c3ccccc3)n2)c1	.	.	.	.	10.7µM*
Cc1ccc(-n2ncc(C(=O)NCCc3ccccc3)c2C2CCN(C(=O)OC(C)(C)C)CC2)c(C)c1	.	.	.	.	-11.4%
COCCN=C1Sc2nc3cc4c(cc3cc2CN1CC1CCCO1)OCO4 (configuration not stated)	-6.0%	-5.2%	.	0.3%	2.5%
Cc1ccc(NC(=O)COC(=O)c2ccccc2Nc2ccccc2)cc1	-2.1%	1.3%	-22.9%	0.4%	4.8%
COc1cc(OC)cc(C(=O)Nc2cc(NC(=O)c3ccco3)ccc2OC)c1	14.1%	-2.3%	-26.4%	-2.1%	?
COc1ccc(N=N/C(=C\O)C(=O)c2ccco2)cc1	6.7%	21.4%	2.8%	-4.2%	23.9µM*
CCc1ccc(-n2nc(CO)c(C(=O)NCc3cccnc3)n2)cc1	.	.	-44.9%	.	?
CCOc1ccc(-n2c(SCC(=O)Nc3cc(C)on3)nc3c(c2=O)SCC3)cc1	4.8%	-5.4%	.	5.4%	2.3%
CCOC(=O)c1c(C)nc2sc3c(=O)[nH]cnc3c2c1-c1ccc(OC)cc1	-4.9%	-4.3%	20.2%	2.5%	-0.4%
COc1cccc(C(=O)Nc2cccc(-c3cn4ccsc4n3)c2)c1OC	.	.	.	.	15.1µM*
CCC(CO)Nc1ncnc2c1cnn2-c1ccc(Cl)cc1 (configuration not stated)	0.316µM*	0.447µM*	?	?	1.69µM*
